A selection: hits, their analogues and other compounds. The true share with any hit is near 7.5%.
Luc counter = counter-screen: inhibitors of Kinase-Glo firefly luciferase; 200,000 compounds, 0.28% hits; Kinase-Glo luciferase, ATP luminescence, 8 min; Potency, µM (doses to about 38.3 µM), without a hit: at the highest dose activity change, negative = inhibition, actives largely listed as inhibitors; Q27757; also: % is scaled to controls: 0 for no effect and ±100 for the full control effect; nearly all actives have a fitted effect of over 60% in size
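Light output from Kinase-Glo luciferase with luciferin and 10 uM ATP in 50 mM imidazole pH 7.2, KCl, MgCl2, Tween 20, BSA; compound pin-delivered, 8-min ambient incubation, then luminescence read.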
Rab9 prom act = activates the Rab9 promoter; Huh7 Rab9 promoter-luciferase reporter, luminescence, 24 h; Potency, µM (doses to about 9.22 µM), without a hit: top-dose activation, negative = inhibition, usual class: activators; 320,000 compounds, 2.8% hits; AID 485297; also: % of control where 0% means no effect; nearly all actives have a fitted effect of over 60% in size
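Quantitative HTS format; Huh7 Rab9-luciferase reporter cells (1500/well) receive compound 2 h post-plating, incubate 24 h at 37 °C, then get luciferase reagent for 10 min before luminescence reading.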
ELG1 genotoxic = inducers of genotoxicity in HEK293T ELG1-luciferase cells; AID 504466; HEK293T ELG1-luciferase reporter, luminescence, 16 h; Potency, µM (highest dose often 46 µM), inactives show at the top dose activity change, positive = activation, actives largely listed as activators; 330,000 compounds, 1.3% hits; also: % of control where 0% means no effect; nearly all actives have a fitted effect of over 60% in size
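HEK293T cells expressing luciferase-tagged ELG1 were exposed to compound or DMSO vehicle for 16 hr at 37 °C and 5% CO2. Luciferase activity was then measured with ONE-Glo after 30 min at room temperature.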
NPC1 prom act = activators of NPC1 promoter | Huh7 NPC1 promoter luciferase reporter, 24 h | AID 485313 | 320,000 compounds, 2.4% hits | Potency, µM (series often up to 9.22 µM), for inactives: at the highest dose activation, actives largely listed as activators; also: % of control where 0% means no effect; nearly all actives have a fitted effect of over 60% in size
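Huh7 cells stably carrying NPC1 promoter–luciferase, plated in Opti-MEM with 10% FBS for 2 h, were exposed to compound in DMSO for 24 h at 37 °C; luciferase reagent was added for 10 min and luminescence read.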
FLuc counter = inhibits or activates purified firefly luciferase, miR-21 counter-screen. purified FLuc, Km substrates, luminescence inhibition. Potency, µM (series often up to 57.5 µM), for inactives: at the top dose activity change, negative = inhibition, most hits filed as inhibitors. 360,000 compounds, 6.9% hits;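 also: plate controls were vehicle for no effect and reference inhibitor for full effect; nearly all actives have a fitted effect of over 55% in size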
Target sequence (P08659 whole entry, looked up): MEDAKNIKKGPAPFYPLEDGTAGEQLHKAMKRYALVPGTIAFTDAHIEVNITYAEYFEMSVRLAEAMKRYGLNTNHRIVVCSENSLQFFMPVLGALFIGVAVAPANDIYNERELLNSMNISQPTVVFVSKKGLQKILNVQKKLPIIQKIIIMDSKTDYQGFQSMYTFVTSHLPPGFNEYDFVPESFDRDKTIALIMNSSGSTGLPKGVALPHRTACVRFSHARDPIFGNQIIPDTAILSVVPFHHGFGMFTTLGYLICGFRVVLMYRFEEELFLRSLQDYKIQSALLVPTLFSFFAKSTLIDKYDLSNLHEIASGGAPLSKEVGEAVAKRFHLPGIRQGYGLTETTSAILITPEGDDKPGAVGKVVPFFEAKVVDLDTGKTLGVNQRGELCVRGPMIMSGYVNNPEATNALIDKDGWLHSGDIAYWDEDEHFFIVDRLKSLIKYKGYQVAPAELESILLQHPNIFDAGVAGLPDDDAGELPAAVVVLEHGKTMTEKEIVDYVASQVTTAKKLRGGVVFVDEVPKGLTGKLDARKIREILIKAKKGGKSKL
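Purified P. pyralis luciferase, 10 nM final, with Km-level 10 uM D-luciferin and 10 uM ATP in 50 mM Tris acetate pH 7.5, 10 mM Mg acetate, 0.01% Tween-20, 0.05% BSA; 6-point qHTS titration about 60 µM downward; luminescence read.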
SMN2 splice up = enhancers of SMN2 splice variant expression. HEK293 SMN2-luciferase splicing reporter, luminescence, 30-36 h. Potency, µM (titrated, usually from 46.1 µM), without a hit: top-dose activity change, positive = activation, most hits filed as activators. 210,000 compounds, 2.8% hits. AID 1458; also: % of control where 0% means no effect; nearly all actives have a fitted effect of over 55% in size
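HEK293 cells carry an SMN2 minigene-luciferase reporter in which exon 7 inclusion puts luciferase in frame. Cells were seeded at 2000 cells/well, attached for 10-12 hours, then exposed to compounds for 30-36 hours at 37C before ONE-Glo luminescence.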
* = called active by the depositor; ? = inconclusive; . = no result shown; [ ] = remark or other dose. Calls follow the shape of the dose curve; as a rule, active = well fitted curve in the direction sought with a large enough effect; inconclusive = small, poorly fitted or top-dose-only effect, or another doubt; inactive = no such curve, though single readings can be large; an effect the other way counts as inactive or inconclusive. Potency is read from the fitted curve at half-maximal effect.

SMILES	Luc counter	Rab9 prom act	ELG1 genotoxic	NPC1 prom act	FLuc counter	SMN2 splice up
O=C(Nc1ccc(C(=O)O)cc1)/C(=C\C=C\c1ccccc1)NC(=O)c1ccccc1Br	.	3.2µM*	1%	2µM*	0.17µM*	.
Brc1ccc2oc3c(N4CCOCC4)ncnc3c2c1	-2%	?	15%	?	15µM*	19%
COc1cccc(NC(=O)c2ccc3c(c2)OCO3)c1	.	0.45µM*	6.5µM*	0.5µM*	2.7µM*	.
CCc1ccc(-c2nn(CC(=O)NC3CCCCC3)c3c2cnc2ccc(OC)cc23)cc1	.	.	.	.	0%	.
Cc1cccc(N2CCN(C(=O)c3c(C)oc4ncnc(N5CCCCC5)c34)CC2)c1C	.	.	.	.	0%	.
CCN(CC)c1ccc(C(=O)n2cnc3ccccc32)cc1	1%	?	7%	?	5.4µM*	2%
Cc1ccc(-n2ncc3c(Nc4cccc(C)c4C)ncnc32)cc1	.	.	.	.	8.5µM*	.
O=[N+]([O-])c1ccc(N/N=C\c2cccn2-c2ccccc2)nc1	-1%	-4%	-6%	-5%	-2%	-54%
CCCCNC(=O)c1nnn(-c2ccccc2)c1N	0%	?	?	?	?	13µM*
C=CCNC(=S)NNC(=O)COc1ccc(Br)cc1	0%	-4%	0%	3%	-17%	1%
COCCNC(=O)c1ccc(-c2nc(CN3CCc4ccccc43)c(C)o2)cc1	.	.	.	.	-4%	.
Cc1cccc(NC(=O)NCc2ccc3[nH]c(C)cc3c2)c1	2%	?	?	?	19µM*	17%
CC1(C)CC(=O)c2cnc(N3CCc4ccccc43)nc2C1	.	3.5µM*	?	2.8µM*	2.1µM*	.
CC(=O)Nc1nc2ccccc2[nH]1	-2%	0%	0%	-5%	-1%	20%
C=C(C)CN=C1NN=C(c2cc(C)n(-c3ccc(C)cc3)c2C)CS1	1%	?	0%	?	8.5µM*	?
COc1ccc(/C=C2\CCc3ccccc3C2=O)cc1Cn1nc(C)cc1C	-3%	-2%	19%	-10%	13µM*	-29%
O=C(O)c1ccc(/C=N/Nc2nc3ccccc3[nH]2)cc1	.	9%	-1%	13%	?	.
COc1ccccc1CNC(=O)c1ccc2c(c1)N(Cc1cc(C)ccc1C)C(=O)c1ccccc1S2	.	.	.	.	1%	.
COc1cc(C=C2C(=O)OC(C)(C)OC2=O)ccc1OCC(=O)Nc1ccccc1	4%	-8%	?	-3%	11µM*	14%
CCn1cc(S(=O)(=O)Nc2ccc3c(c2)OCCO3)cn1	-1%	-9%	?	3%	17µM*	.
CO[C@@H]1[C@@H]2OP(=O)(O)OC[C@H]2O[C@H]1n1c(Sc2ccc(Cl)cc2)nc2c(N)ncnc21	1%[39.9 µM]	.	.	.	.	.
CN1CCN(C(=S)NC(=O)c2ccc(C(C)(C)C)cc2)CC1	3%	0%	1%	-2%	?	-1%
COc1cccc(C(=O)NCC(c2ccc(N(C)C)cc2)N2CCc3ccccc32)c1OC (configuration not stated)	.	.	.	.	3%	.
COc1ccc(NC(=O)c2cc3c(=O)n(Cc4cccnc4)ccc3nc2C)cc1Cl	.	.	.	.	5%	.
COc1ccc(CCNC(=O)c2ccc(Cl)cc2)cc1	-1%	-2%	1%	0%	-17%	-20%
SMILES	Luc counter	Rab9 prom act	ELG1 genotoxic	NPC1 prom act	FLuc counter	SMN2 splice up
CCOC(=O)C(C)Sc1nnc2cc(C)c3ccccc3n12 (configuration not stated)	.	.	.	.	-12%	.
COc1cccc(/C=N/NC(=O)c2ccoc2C)c1	.	1.6µM*	?	2.5µM*	11µM*	.
Cc1cc(O)c(NC(=O)c2ccco2)cc1C	-19%	27%	?	26%	30µM*	11µM*
Cc1ccc(Nc2nc(-c3ccc(C)cc3)c(CC(=O)O)s2)cc1	0%	-1%	4%	2%	?	-8%
O=C(NC1=NCCS1)c1ccc(-c2ccc(Cl)cc2)o1	-3%	2µM*	2.1µM*	2µM*	1.9µM*	13µM*
Cc1c(Cl)cccc1NC(=O)C(=O)NCCc1csc(-c2cccc(F)c2)n1	.	.	.	.	0%	.
Fc1ccc2nc(Nc3nc4cc5c(cc4s3)OCCO5)sc2c1	-1%	2.8µM*	?	2.8µM*	?	?
COC(=O)CNC(=O)COC(=O)/C=C/c1ccc2ccccc2n1	-1%	-2%	7%	1%	?	3%
O=C(OC1CCOC1=O)c1cc(-c2cccc(Br)c2)nc2ccccc12 (configuration not stated)	1%	-3%	3%	-4%	?	14%
O=C(COC(=O)c1ccc(-c2cnc3ccccc3n2)cc1)c1ccccc1	-1%	?	2%	24%	-9%	8%
O=C(O)C(=O)/C(=C\c1ccccc1)c1ccc2ccccc2n1	8%	2%	9.2µM*	3%	-19%	.
CCOC(=O)C1CCN(C(=O)c2ccc(C)o2)CC1	.	.	3%	.	.	.
CCN(CC)c1ccc(/C=N/NC(=O)OC(C)(C)C)cc1	.	2.8µM*	?	?	11µM*	.
COc1cc(C(=O)Nc2ccc(OCC(=O)N3CCOCC3)cc2C)cc(OC)c1OC	.	-1%	4%	0%	7%	.
Cc1ccc(-c2nnc(NC(=O)c3ccco3)o2)c(C)c1	.	?	-4%	?	2.7µM*	.
Cc1ccc(-c2nc(Nc3ccc(N4CCOCC4)cc3)c3ccccc3n2)cc1	.	-3%	-7%	0%	24µM*	.
COc1ccccc1NC(=O)C1=C(C)Nc2nc(-c3ccco3)nn2C1c1ccccc1F (configuration not stated)	.	.	.	.	-5%	-9%
CCc1nnc(NC(=O)c2sc3nc4c(cc3c2N)CCCCCC4)s1	2%	2.8µM*	?	?	4.8µM*	13µM*
Cn1c(-c2ccccc2)c(/C=N/NC(=O)c2cccnc2)c2ccccc21	0%	1%	-14%	21%	5.4µM*	?
Nc1ccc(Nc2nc(-c3cccs3)cs2)cc1	-2%	-4%	-3%	-3%	-1%	.
Clc1cccc(CSc2ccc(-c3cccnc3)nn2)c1	0%	-2%	5%	-2%	?	-1%
COC(=O)c1sccc1NC(=O)c1ccccc1	0%	-3%	0%	-5%	-2%	8%
COC(=O)c1c(-c2ccncc2)csc1NC(=O)c1ccoc1C	2%	2µM*	?	2.8µM*	8.5µM*	11µM*
CCc1ccc(C2=C(C)C(N3CCC(C(=O)NCc4ccc(C)o4)CC3)=NS2(=O)=O)cc1	.	.	.	.	0%	.
O=C(CSc1nnc(-c2ccc(O)cc2)o1)N1CCOCC1	-2%	?	9%	23%	?	5%
Cc1cccc(N2CCN(C(=O)CCCOc3ccccc3)CC2)c1C	1%	2.5µM*	2.6µM*	3.2µM*	7.6µM*	16µM*
